The text below walks through data of the supplement of paper PMC3484114.

± gives the standard deviation.

For this experiment, the system named is OVCAR-3-derived ovarian cancer stem-like cells (spheroids). Description: cell growth relative to untreated control; higher = more growth (less inhibition). Conditions: 2.29 µM; 96 h. The procedure, abridged:
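Stem-like cells derived from OVCAR-3 spheroids were dissociated with trypsin and seeded at 50,000 cells/mL in stem cell medium in ultra-low attachment 96-well plates, then preincubated for 24 h. Each compound was added at 2.29 uM to 4 replicate wells and left for 96 h at 37°C, 5% CO2. Viability came from TOX8 resazurin fluorescence (ex 560/em 590 nm) read after 4 h. Percent growth was expressed relative to untreated wells, after blank subtraction and removal of outliers by the Grubbs test.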
`Cc1cc(N)c2ccccc2[n+]1CCCCCCCCCC[n+]1c(C)cc(N)c2ccccc21` showed a cell growth of 41.9 ± 7.2%.
As for `COc1nc(C(Cl)(Cl)Cl)c(Cl)c(OC)c1Cl`, the figure is 112 ± 17%.
The value for `N#CC(C#N)=Cc1ccc(Oc2ccccc2)cc1` was 86.2 ± 51%; that for `O=C(CC1(O)C(=O)Nc2c(Cl)cc(Cl)cc21)c1cccc([N+](=O)[O-])c1` (centres undefined) was 88.1 ± 30%.
On to `CCN(CC)c1ccc2cc3ccc(=[N+](CC)CC)cc-3oc2c1`, for which the cell growth came to 45.5 ± 10%.
The value for `O=[N+]([O-])c1ccc2oc(=Nc3ccccc3)c(Nc3ccccc3)nc2c1` was 101 ± 11%.
In the case of `CN(C)c1ccc(/C=C/C(=O)[O-])cc1.CN(C)c1ccc(/C=C/C(=O)[O-])cc1.[Cu+2]`, the cell growth is 97.6 ± 39%.
The value for `CC(=O)C(N1CCCCC1)C(O)(C(F)(F)F)C(F)(F)F` (centres undefined) was 107 ± 38%; that for `CCCCOCc1cc(CN2CCN(C)CC2)c(O)c2ncccc12` was 85.3 ± 33%; that for `N#CCCN(CCC#N)c1ccc(C=Nc2ccc(F)cc2)cc1` was 101 ± 28%.
As for `CCCCCC(CN1CCOCC1)C(=O)/C=C/c1ccccc1` (centres undefined), the figure is 93 ± 29%.
As for `O=C1C=CC(CC(=O)c2ccc3ccccc3c2)O1` (centres undefined), the figure is 112 ± 18%; as for `Cc1ccc2ccc3ccc(C)nc3c2n1`, 18.5 ± 10%; as for `C=C1C(=O)OC2C1CC1OC2C(C)CCC/C(C)=C\CCC1(C)O` (centres undefined), 115 ± 10%.
On to `C=C(NC(=O)C(=C)NC(=O)c1csc(C2=N[C@@H]3c4csc(n4)C4NC(=O)c5csc(n5)C([C@](C)(O)[C@@H](C)O)NC(=O)[C@H]5CSC(=N5)/C(=C/C)NC(=O)C(C(C)O)NC(=O)c5csc(n5)C3(CC2)NC(=O)[C@H](C)NC(=O)C(=C)NC(=O)C(=C)NC(=O)C(C(C)C)N[C@@H]2C=Cc3c([C@@H](C)O)cc(nc3[C@H]2O)C(=O)OC4C)n1)C(N)=O` (some centres undefined), for which the cell growth amounted to 56.7 ± 21%.
As for `N#CC1CC(c2ccccc2)Nc2cc(Cl)ccc2N1` (centres undefined), the figure is 80.4 ± 20%.
`COC1OC(COCc2ccc(Cl)cc2)C(OCc2ccc(Cl)cc2)C1O` (centres undefined): the cell growth worked out at 110 ± 26%.
As for `Cn1cnc([N+](=O)[O-])c1Sc1nnc(-c2cccnc2)n1C`, the figure is 151 ± 61%; as for `NCCSSCc1ccccc1CSSCCN`, 109 ± 25%.
The value for `C=C1C(=O)O[C@@H]2/C=C(/C)C(=O)C[C@H]3OC(C)(C)O[C@]3(C)C[C@@H](OC(=O)/C(C)=C\C)[C@@H]12` was 90.5 ± 31%.
On to `O=C(NCCCCCCCCNC(=O)c1cccc2ccccc12)c1cccc2ccccc12`, for which the cell growth worked out at 80.8 ± 18%.
The value for `COc1ccc(-n2/c(=N/C(=S)N(C)C)ss/c2=N\C(=S)N(C)C)cc1` was 111 ± 15%; that for `COC(=O)NC1C(C)OC(OC2C/C=C(/C)C3C=CC4C(OC5CC(OC6CC(O)C(OC7CC(O)C(OC)C(C)O7)C(C)O6)C(O)C(C)O5)C(C)CC(C)C4C3(C)/C(O)=C3\C(=O)OC4(CC(C)C(CO)=CC4/C=C\2C)C3=O)CC1(C)[N+](=O)[O-]` (centres undefined) was 105 ± 34%; that for `CCN(CC)C(=S)S` was 61.6 ± 19%.
In turn, `CC1=NN(C(=O)c2ccncc2)C(=O)C1N=Nc1ccc(F)cc1` (centres undefined) had a cell growth of 146 ± 33%.
The value for `CN(C)c1ccc(/C=C2/C=Cc3ccccc32)cc1` was 101 ± 8.1%; that for `NC(=O)C1=C[C@H]2[C@H]3C=C[C@@]2(O)C(=O)O[C@@H]3O1` was 91.3 ± 15%; that for `CC[n+]1c(-c2ccccc2)c2cc(N)ccc2c2ccc(N)cc21` was 15 ± 9.7%.
On to `O=C(O)c1ccccc1-c1ccccc1C(=O)Nc1ccc2c(c1)Cc1ccccc1-2`, for which the cell growth was determined as 80.8 ± 29%.
Take `Cc1nc(-c2cccnc2)sc1C(=O)/C=C/c1ccc(Cl)cc1Cl`: the cell growth turned out to be 114 ± 34%.
The value for `CC[C@H](C)C(=O)O[C@H]1CCC=C2C=C[C@H](C)[C@H](CC[C@@H]3C[C@@H](O)CC(=O)O3)[C@H]21` was 135 ± 25%; that for `CC(C)CCCCCCCCCCCCC(=O)NCC(=O)N[C@@H]1[C@@H](O)[C@H](O)[C@@H](Nc2ncnc3nc[nH]c23)O[C@H]1[C@@H](O)CO` was 13.2 ± 4.3%.
The value for `COc1ccc(NC(=O)CC(=O)N2N=C(C)C(N=Nc3ccc(S(=O)(=O)c4ccc(N=NC5C(=O)N(C(=O)CC(=O)Nc6ccc(OC)cc6)N=C5C)cc4)cc3)C2=O)cc1` (centres undefined) was 105 ± 30%; that for `C=CC(=O)N1C/C(=C\c2ccccc2)C(=O)/C(=C/c2ccccc2)C1` was 43.2 ± 6.1%; that for `NC(=O)NO` was 107 ± 15%.
`Cn1cnc([N+](=O)[O-])c1Sc1nnnn1-c1ccccc1` registered a cell growth of 92.6 ± 24%.
As for `COC(=O)C(=O)C(C(=O)C(=O)Nc1cc(C)ccc1C)c1nc2ccc(C(=O)c3ccccc3)cc2[nH]c1=O` (centres undefined), the figure is 91.5 ± 15%; as for `CC(C)(C)c1ccc(O)c(CN(Cc2cc(C(C)(C)C)ccc2O)C2CCCCC2)c1`, 145 ± 56%.
The value for `COc1ccc2nc(NC(=O)C(=O)CC(=O)c3ccc(Cl)cc3)sc2c1` was 109 ± 40%.
